# Data reported in PMC5540273 (PLoS ONE, 2017).
# Columns and labels:
# Conditions in all cases: concentration: 1 μM, replicates: in singlicate; n = 1
# NDR1 = test system: T1, NDR1
# T1 construct: gene STK38
# NDR2 = test system: NDR2
# NEK10 = test system: NEK10
# NEK11 = test system: NEK11
# NEK1 = test system: NEK1
# NEK2 = test system: NEK2
# NEK3 = test system: NEK3
# NEK4 = test system: NEK4
# NEK5 = test system: NEK5
# NEK6 = test system: NEK6
# NEK7 = test system: NEK7
# NEK9 = test system: NEK9
# NIK = test system: T2, NIK
# T2 construct: gene MAP3K14
# NIM1 = test system: T3, NIM1
# T3 construct: gene MGC42105
# NLK = test system: NLK
# OSR1 = test system: T4, OSR1
# T4 construct: gene OXSR1
# PAK1 = test system: PAK1
# PAK2 = test system: PAK2
# PAK3 = test system: PAK3
# PAK4 = test system: PAK4
# 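Also: KINOMEscan kinase panel screen.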
Structure (SMILES),%Inh (NDR1),%Inh (NDR2),%Inh (NEK10),%Inh (NEK11),%Inh (NEK1),%Inh (NEK2),%Inh (NEK3),%Inh (NEK4),%Inh (NEK5),%Inh (NEK6),%Inh (NEK7),%Inh (NEK9),%Inh (NIK),%Inh (NIM1),%Inh (NLK),%Inh (OSR1),%Inh (PAK1),%Inh (PAK2),%Inh (PAK3),%Inh (PAK4)
O=C(O)COc1ncnc2cc(-c3ccc4[nH]ncc4c3)sc12,24%,0%,48%,1%,0%,0%,87%,10%,25%,22%,5%,0%,0%,26%,0%,34%,5%,3%,3%,0%
Cl.Oc1ccc(-c2nc(-c3ccccc3)[nH]c2-c2ccncc2)cc1 [SB-428218],12%,5%,9%,24%,0%,3%,15%,29%,6%,0%,0%,0%,74%,38%,45%,0%,55%,55%,20%,0%
Cl.NC(=O)c1cccc(Nc2nccc(Nc3ccc(Oc4cccc(Cl)c4)c(Cl)c3)n2)c1 [GW659008],0%,0%,0%,0%,0%,0%,0%,1%,32%,0%,16%,3%,27%,29%,21%,8%,9%,9%,33%,0%
CCCc1ccc(S(=O)(=O)NC2CCN(c3ccnc(Nc4ccc(F)cc4)n3)C2)cc1 (stereo not shown) [GSK1379715],0%,0%,3%,1%,88%,0%,4%,5%,10%,0%,0%,0%,23%,18%,0%,17%,0%,2%,3%,0%
O=C(Nc1ccc2c(c1)OCO2)NC1CCN(c2ccnc(Nc3ccc(F)cc3)n2)C1 (stereo not shown) [GSK1379724],0%,0%,11%,0%,0%,0%,17%,20%,25%,0%,0%,0%,0%,46%,12%,0%,18%,37%,0%,0%
CS(=O)(=O)c1ccc(-c2nc3n(c2-c2ccncc2)CCC3)cc1 [SKF-105942],19%,0%,17%,0%,0%,15%,58%,22%,1%,0%,0%,0%,3%,17%,0%,0%,19%,26%,0%,0%
O=c1cc(N2CCOCC2)nc2n(Cc3cccc(Cl)c3Cl)ccn12 [GSK2286295],12%,0%,0%,0%,0%,4%,1%,6%,4%,0%,0%,27%,32%,0%,28%,14%,22%,11%,0%,0%
Fc1cc(Cl)ccc1Nc1ccnc2cc(I)ccc12 [GW551191],18%,0%,25%,0%,0%,4%,0%,11%,0%,0%,0%,5%,7%,19%,59%,6%,18%,9%,14%,0%
Cc1csc(-c2nc(Nc3ccncc3)c3ccccc3n2)n1 [GW869640],27%,25%,17%,9%,0%,0%,19%,28%,0%,4%,0%,16%,32%,40%,64%,17%,12%,56%,28%,9%
Cc1ccc(C(=O)Nc2ccc(Nc3ccnc4cc(-c5ccccn5)ccc34)cc2O)cc1.Cl [GW440146],6%,0%,0%,2%,0%,0%,0%,14%,0%,0%,0%,52%,11%,15%,22%,1%,12%,15%,14%,0%
CC(C)(C)c1ccc(C(=O)Nc2cn3cc(Cl)ccc3n2)cc1,99.7%,0%,4%,0%,0%,0%,21%,0%,0%,0%,0%,0%,0%,0%,0%,0%,0%,14%,0%,0%
